Screens from PubChem BioAssay.
Shown is part of a subset that was picked to be rich in hits.
Dicer processing – inhibitors of Dicer pre-microRNA processing, primary screen, biochemical, cat-ELCCA, chemiluminescence | hit rate 6% among 47,000 | z-score at 25 µM | cat-ELCCA pre-miR-21 Dicer processing; stronger effect = higher value | Endoribonuclease Dicer (Homo sapiens), Q9UPY3; in the data active means z-score above about 3, passing the limit was not always enough;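 further: higher signal means more uncleaved substrate so more Dicer inhibition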
Numbers stand for hits; 0 = inactive.

SMILES	Dicer processing
O=C(c1ccc2c(c1)OCO2)N1CCN(Cc2ccc3c(c2)OCO3)CC1	0
O=c1c(Sc2ccccc2)c(O)cc(-c2ccccc2)n1-c1ccccc1	0
Cc1nc(N2CCCCC2)c(C#N)c(C)c1[N+](=O)[O-]	4.49
CCOCCOC(=O)C1=C(C)NC2=C(C(=O)CC(c3ccccc3)C2)C1c1ccccc1OCC (stereo not drawn)	0
Cc1ccn2cc(-c3cccc(S(=O)(=O)N4CCOCC4)c3)nc2c1	0
CCOC(=O)c1ccc(Oc2nc(NC)nc(SC)n2)cc1	5.6
CC1=C(C(=O)OC(C)C)C(c2ccncc2)C2=C(CC(c3ccccc3)CC2=O)N1 (stereo not drawn)	0
O=S(=O)(Nc1cc(F)ccc1F)c1ccc(NC(=S)Nc2ccc(C(F)(F)F)cc2)cc1	0
CN(C)/C=C1\COc2ccc(Cl)cc2C1=O	0
CC1=C(C(=O)OCC(C)C)C(c2ccc3c(c2)OCO3)C2=C(CC(c3ccccc3)CC2=O)N1 (stereo not drawn)	0
CCCCCOC(=O)C1=C(C)NC2=C(C(=O)CC(C)(C)C2)C1c1ccc2c(c1)OCO2 (stereo not drawn)	0
Nc1nc(SCc2cccc(C(F)(F)F)c2)ncc1C(=O)O	0
C/C(=N\NC(=O)c1ccc(Cl)cc1)c1ccccc1O	33.2
CCC(C)OC(=O)Cn1nnc2sc3c(c2c1=O)CCC(C)C3 (stereo not drawn)	0
CC(=O)Nc1cc(=O)oc2ccc(NC(=O)c3ccc(F)cc3)cc12	0
CCOc1cc(C2Nc3ccccc3NC3=C2C(=O)CC(c2ccccc2)C3)cc(Cl)c1O (stereo not drawn)	0
Cn1c(-c2ccccc2)[n+](C)c2ccccc21	0
O=S(=O)(O/N=C1\CCSc2ccc(F)cc21)c1ccc(Cl)cc1	0
Cc1c2c(=O)n(-c3nc4ccccc4s3)nc-2cc(O)n1CCc1c[nH]c2ccccc12	0
CN(C(=O)Cn1nc(C(F)(F)F)c2c1CCCC2)c1ccccc1	3.8
N[C@@H](Cc1ccc(O)c(O)c1)C(=O)O	0
O=C(ON=C1CCCCCCCCCCC1)c1cccs1	0
Cc1nc(-c2cccnc2)nc(N2CCCN(c3ncc(C(F)(F)F)cc3Cl)CC2)c1Cl	0
CC(C)NC(=O)Nc1n[nH]c(Nc2ccc(Cl)cc2)n1	12
CC(=O)N1CCN(CCn2c(C)c3c(=O)n(-c4nc5ccccc5s4)[nH]c3cc2=O)CC1	0
SMILES	Dicer processing
COc1ccc(NS(=O)(=O)c2ccc(N)cc2)cc1	0
O=C(N/C=C/c1ccsc1)Sc1ccc(Cl)cc1	0
CCCCN(C(C)(C)C)S(=O)(=O)c1ccc(C)cc1	0
Cc1onc(-c2ccccc2)c1-c1csc(-c2ccc(-c3csnn3)cc2)n1	0
CN(C)c1ccc(C(O)C(=O)c2cccs2)cc1 (stereo not drawn)	0
CC(=O)c1csc(Nc2ccccc2Cl)n1	0
C=CCOc1cccc(C2c3c(oc4ccccc4c3=O)C(=O)N2c2ccccn2)c1 (stereo not drawn)	0
CCC(C)Cn1c(C)c2c(=O)n(-c3nc4ccccc4s3)[nH]c2cc1=O (stereo not drawn)	0
C=CCOC(=O)C1=C(C)NC2=C(C(=O)CC(c3ccccc3)C2)C1c1ccc(O)cc1 (stereo not drawn)	0
O=C(O)CCSc1nc2ccccc2[nH]1	0
CC(C)(C)c1ccc(C(=O)Nc2nc3ccsc3c(=O)s2)cc1	0
CN(C)c1ccc(C2CC(=O)C=C(NC3Cc4ccccc4C3)C2)cc1 (stereo not drawn)	4.6
c1ccc(-c2cc3nccc(-c4ccccc4)n3n2)cc1	0
O=C(O)c1cccc2cccc(Sc3cccc4cccc(CO)c34)c12	0
COc1cc(C2C(C(=O)OCC3CCCO3)=C(C)NC3=C2C(=O)CC(C)(C)C3)cc(Cl)c1O (stereo not drawn)	0
Cc1ccnc(SCn2c(=S)sc3ccccc32)n1	0
CCOC(=O)C1=C(C)NC2=C(C(=O)CC(c3ccc(Cl)cc3)C2)C1c1ccc(N(C)C)cc1 (stereo not drawn)	0
CNC(=O)c1ncnnc1N(C)C(=O)NCc1ccccc1	0
COc1ccc2c(c1)c(C(=O)CNc1nc(C)cs1)c(C)n2C	0
CCCn1c(CCC(=O)O)ccc1-c1cccs1	3
O=C(CN1c2ccccc2Sc2ccccc21)NNC(=S)Nc1ccccc1	5.2
CCOC(=O)C(NC(=O)c1cccc(C)c1)(Nc1cc(C)on1)C(F)(F)F (stereo not drawn)	0
CCCCn1c(CCC(=O)O)ccc1-c1ccc(C)cc1	0
Cc1cc(F)ccc1S(=O)(=O)N(C(=O)C(C)C)c1ccc2oc(=O)sc2c1	5.02
CCOc1ccc(S(=O)(=O)Nc2c(C)n(C)n(-c3ccccc3)c2=O)cc1	0
COc1ccc2c(c1)C(=O)/C(=C/c1ccc(Cl)cc1)CC2	0
CCOC(=O)c1c(NC(=O)CC)sc2c1CC(C)(C)OC2	0
CC(=NCCc1ccc(Cl)cc1)c1ccccc1O	5.19
CN(NC(=O)c1ccc(Cl)cc1)c1ncc(Cl)cc1C(F)(F)F	0
CCOC(=O)c1nc(Nc2ccc(N3CCCC3)cc2)c2ccccc2n1	0
